In PMC4336329 (PLoS ONE, 2015):
Among all 310,000 compounds or so, about 14,000 (4.5%) showed an effect of 50% or more. The effect is printed as a negative number. What follows is part of a selection rich in strong results, with near analogues and random picks from the rest.

Molecular target: human ether-à-go-go-related gene (hERG) potassium channel (human, UniProt Q12809)
Assay: primary screen, population patch clamp on CHO cells stably expressing hERG; higher = less effect of the substance
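Note: peak tail current of the secondary pulse compared with the same well before compound.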

Chain of human ether-à-go-go-related gene (hERG) potassium channel (Q12809 whole entry, looked up): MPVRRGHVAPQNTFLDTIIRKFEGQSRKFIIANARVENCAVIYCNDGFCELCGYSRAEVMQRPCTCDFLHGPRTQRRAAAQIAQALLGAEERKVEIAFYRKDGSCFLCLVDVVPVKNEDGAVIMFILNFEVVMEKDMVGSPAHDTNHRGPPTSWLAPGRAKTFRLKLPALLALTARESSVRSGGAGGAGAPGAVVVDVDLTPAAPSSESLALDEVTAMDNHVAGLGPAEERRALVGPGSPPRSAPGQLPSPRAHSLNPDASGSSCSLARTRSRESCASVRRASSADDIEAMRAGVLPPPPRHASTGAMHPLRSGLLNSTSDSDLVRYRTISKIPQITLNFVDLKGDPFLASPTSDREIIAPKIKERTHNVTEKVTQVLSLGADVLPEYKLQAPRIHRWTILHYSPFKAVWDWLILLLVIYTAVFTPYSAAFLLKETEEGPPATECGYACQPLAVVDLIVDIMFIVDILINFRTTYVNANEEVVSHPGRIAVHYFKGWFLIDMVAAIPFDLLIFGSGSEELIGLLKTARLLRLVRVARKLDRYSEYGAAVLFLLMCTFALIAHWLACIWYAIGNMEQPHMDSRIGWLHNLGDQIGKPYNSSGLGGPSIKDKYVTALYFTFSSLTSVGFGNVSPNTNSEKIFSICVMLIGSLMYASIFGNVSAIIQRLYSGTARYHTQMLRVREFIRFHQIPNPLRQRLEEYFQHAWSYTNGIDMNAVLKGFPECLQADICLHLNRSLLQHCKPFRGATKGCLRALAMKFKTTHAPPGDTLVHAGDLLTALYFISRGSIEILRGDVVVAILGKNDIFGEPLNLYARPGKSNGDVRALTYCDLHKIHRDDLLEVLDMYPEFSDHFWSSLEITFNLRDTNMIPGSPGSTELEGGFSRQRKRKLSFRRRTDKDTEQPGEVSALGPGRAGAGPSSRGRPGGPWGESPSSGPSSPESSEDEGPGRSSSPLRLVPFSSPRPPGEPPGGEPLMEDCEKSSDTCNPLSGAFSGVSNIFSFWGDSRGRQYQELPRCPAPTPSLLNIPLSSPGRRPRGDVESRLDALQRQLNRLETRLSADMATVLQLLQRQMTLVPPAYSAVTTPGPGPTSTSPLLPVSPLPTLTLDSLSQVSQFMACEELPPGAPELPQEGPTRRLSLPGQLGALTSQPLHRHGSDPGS

Row | Structure (SMILES) | hERG current change (%, negative = inhibition) at 10uM [%]
1 | O=C(NC1CCSc2ccccc21)c1cc(S(=O)(=O)N2CCOCC2)ccc1Cl (centres unmarked) | -18
2 | CC(C)C12CN3CCN(CC(C3)/C1=N\NC(=O)Nc1ccccc1)C2 | -16.1
3 | COCCN=C1Sc2nc3ccc(C)cc3cc2CN1Cc1cccs1 | -11.1
4 | Cn1c(O)c(N=NC(=O)Cn2c(C(F)(F)F)nc3ccccc32)c2ccccc21 | 6.02
5 | Cc1ccc(CNC(=O)c2ccc(N3CCC4(CC3)CC(c3ccccc3)=NO4)c(NC(=O)c3ccco3)c2)cc1 | 6.09
6 | CCCCN(C(=O)c1ccc([N+](=O)[O-])s1)c1c(N)n(CC(C)C)c(=O)[nH]c1=O | 5.29
7 | CCOC(=O)C1(Cc2ccccc2)CCN(Cc2cccn2-c2nccs2)CC1 | -82
8 | CN(CC(=O)Nc1ccccc1Cl)C(=O)COC(=O)C1=COCCO1 | 5.89
9 | CCNc1oc(-c2cccc3ccccc23)nc1C#N | 15.7
10 | COc1ccc(N2CCN(C(=O)CCS(=O)(=O)c3ccc(OC)cc3)CC2)cc1 | -19.3
11 | CCCc1nc2sc3ccccc3c(=O)c2c(=O)n1CCOC | 9.8
12 | COc1ccc(/C=N/n2cncn2)cc1Cn1nc(C)c([N+](=O)[O-])c1C | -53.6
13 | O=C(CN1CCN(c2ccc(F)cc2)CC1)N(C1CCCC1)C1CCS(=O)(=O)C1 (centres unmarked) | -40.4
14 | CC1(C)CC(=O)C2=C(C1)N(CC1CCCO1)C(=O)C2(NC(=O)c1cccnc1)C(F)(F)F (centres unmarked) | 9.64
15 | COc1ccc(S(=O)(=O)NCCSCc2cccc(C)c2)cc1Br | -0.641
16 | CCOC(=O)N1CCN(C(=O)c2csc3c2CCCCC3)CC1 | 8.08
17 | CCN1C(=O)C(CC(=O)Nc2ccc(OC)cc2)N(CCc2ccc(OC)cc2)C1=S (centres unmarked) | -1.17
18 | Cc1cc(-c2onc(C)c2C(=O)Oc2ccc(Cl)cc2)no1 | -2.56
19 | COc1cc(C(O)CN)ccc1O.Cl (centres unmarked) | 3.21
20 | CCOC(=O)c1c(NC(C)=O)sc2c(OCC(O)CN(CC)CC)c(Br)ccc12 (centres unmarked) | -51.3
21 | CCCCn1c(=O)c(C(=O)c2ccccc2)nc2ccccc21 | -30.4
22 | CCOc1ccc(CC(=O)NCC2(N3CCCCC3)CCCCC2)cc1 | -17
23 | Cc1ccc(OCC(=O)Nc2ccccc2F)cc1C | 23.6

Row | Structure (SMILES) | hERG current change (%, negative = inhibition) at 10uM [%]
24 | COc1cc(O)sc1C=Nc1ccc(Cl)cc1 | 4.72
25 | CCCC(=O)c1ccc(N2CCCCC2)c(F)c1 | 10.5
26 | Cc1c(Cl)c([N+](=O)[O-])nn1CCCC(=O)O | 9.17
27 | CS(=O)(=O)N(CC(O)Cn1c2ccccc2c2ccccc21)c1cccc2ccccc12 (centres unmarked) | 0.652
28 | O=C(NCCN1CCOCC1)c1ccc([N+](=O)[O-])cc1[N+](=O)[O-] | -0.151
29 | Cc1csc(NC(=O)C2CCN(S(=O)(=O)c3ccc4c(c3)oc(=O)n4C)CC2)n1 | -11.5
30 | Cc1ccc(Sc2cc(C(=O)NCCCN(C)C)c3ccccc3n2)cc1 | -56.5
31 | COc1ccc(NC(=O)CCNS(=O)(=O)c2ccc(NC(C)=O)cc2)cc1Cl | 22.8
32 | COc1ccc(CCNC(=O)CS(=O)(=O)Cc2nc(-c3ccccc3Cl)oc2C)cc1OC | -3.23
33 | Cc1c(O)ccc2c(=O)c(-c3nncn3-c3ccccc3)coc12 | 21.2
34 | CCn1cc2nc(SCC(=O)Nc3ccccc3F)n(Cc3ccccc3)c(=O)c2n1 | -70.6
35 | CCOc1ccccc1NS(=O)(=O)c1csc(C(N)=O)c1 | 11.7
36 | CCN1CCn2c3c(c4cc(Cl)ccc42)CCCC31.Cl (centres unmarked) | -39.1
37 | CC(C(=O)Nc1ccccc1-c1ccccc1)N1CCN(S(=O)(=O)c2ccccc2)CC1 (centres unmarked) | -14.3
38 | C=CCn1c(=O)c2c(nc3n2CC(C)CN3CCc2ccccc2)n(C)c1=O (centres unmarked) | -72
39 | CCC(=O)N(CC)c1nc(-c2cc(OC)ccc2OC)cs1 | 15
40 | CC(=O)NNc1nc(-c2ccccc2)c2cc(Br)ccc2n1 | 5.01
41 | CN(C(=O)CO/N=C/c1ccc(OC(F)F)cc1)C1CCS(=O)(=O)C1 (centres unmarked) | -59.2
42 | c1ccc(-c2ccc3nnnn3n2)cc1 | 5.72
43 | Cc1ccc(-n2nc3c(=O)n(C(C)C(=O)NCc4ccc5c(c4)OCO5)nc(C)c3c2C)cc1 (centres unmarked) | 1.78
44 | O=C(COC(=O)CNC(=O)c1ccc([N+](=O)[O-])o1)Nc1ncc(C(F)(F)F)cc1Cl | -58.3
45 | CCC(C)[C@H](NC(=O)N1CCn2c1nc1ccccc12)C(=O)NCCc1ccccc1 (some centres unmarked) | -2.42
46 | COc1ccc(C(=O)Oc2cccc(/C=N/NC(N)=S)c2)cc1 | 11.7

Row | Structure (SMILES) | hERG current change (%, negative = inhibition) at 10uM [%]
47 | CCC(c1nnnn1Cc1ccc(F)cc1)N(CCCO)Cc1cc2cc3c(cc2[nH]c1=O)OCO3 (centres unmarked) | -17.5
48 | COC(=O)C1=C(C)N(Cc2ccccc2)C(=O)/C1=C\c1ccco1 | 2.06
49 | O=C(CCC(=O)N1CCOc2ccccc21)N1CCN(c2ccccc2)CC1 | -70
50 | COc1ccc2c(c1)[nH]c1c(=O)n(/N=C/c3ccc(OC)c(COc4ccccn4)c3)cnc12 | -9.63
51 | CCc1ccc(OCCOCC(O)CN2CCN(Cc3ccc(Cl)cc3)CC2)cc1.Cl (centres unmarked) | -73.5
52 | [O-]c1ccccc1-[n+]1c(-c2ccccc2)cc(-c2ccccc2)cc1-c1ccccc1 | -71.1
53 | O=C(c1cc(Cl)ccc1Cl)N1CCOCC1 | 8
54 | COC(=O)c1ccc(COC(=O)C2CCN(S(=O)(=O)c3c(Cl)cccc3Cl)CC2)o1 | -7.62
55 | CCC1Oc2ccc(C)cc2N(CC(=O)NCCCN2CCCCC2C)C1=O (centres unmarked) | 3.15
56 | C=CCOc1ccccc1CN1CCN(CCc2ccccc2)C(CCO)C1 (centres unmarked) | -59.4
57 | CCN(CC)c1ccc(S(=O)(=O)N2CCCCC2)cc1NC(=O)C1CCC1 | -15.3
58 | CN(C)c1ccc2c(O)cc(=O)n(C)c2c1 | 6.76
59 | O=C(c1ccc2c3c(cccc13)CC2)C1CCCN(C(=O)c2ccc(=O)[nH]c2)C1 (centres unmarked) | 4.99
60 | O=C(Nc1ccc(N2CCCCC2)cc1)c1cc(S(=O)(=O)N2CCOCC2)ccc1F | -9.76
61 | CCOc1cc(/C=C/c2cccc[n+]2C)ccc1O.[I-] | 24.7
62 | Cc1cc(C)nc(SCc2nnc(SCC#N)n2-c2cccc(Cl)c2)n1 | -17.6
63 | Cc1sc2ncnc(SCC(=O)c3ccc(Cl)s3)c2c1C | 18.3
64 | Cc1cc(C)cc(NC(=S)N2CCN(CCO)CC2)c1 | 14.3
65 | O=[N+]([O-])c1ccc(S(=O)(=O)N2CCN(c3ccnc4cc(Cl)ccc34)CC2)cc1 | -73.5
66 | CCOc1ccccc1C(=O)Nc1ccc(NC(=O)c2ccccc2)cc1 | 12.7
67 | CCC(=O)N(c1nnc(SCC(=O)NN2C(=O)NC3(CCC(C)CC3)C2=O)s1)C1CC1 (centres unmarked) | -5.47
68 | C/C(=N\NC(=O)Cn1cc([N+](=O)[O-])cn1)c1ccc(O)cc1 | -5.56
69 | Cc1ccc(C)c(NC(=O)CN(C)C(=O)/C=C/c2ccco2)c1 | 15.7

Row | Structure (SMILES) | hERG current change (%, negative = inhibition) at 10uM [%]
70 | C=CCNC(=O)NC(=S)c1ccccc1 | -4.57
71 | CCN(CC)CCNC(C(=O)Nc1ccc([N+](=O)[O-])cc1Br)c1ccccc1 (centres unmarked) | -77
72 | CN(C)C1=NC[C@H](Cc2ccccc2)N1CC1CCCC1 | -16.9
73 | CCc1cc2c(NCCO)ncnc2s1 | 14.3
74 | O=C(CNc1cccc(S(=O)(=O)N2CCCC2)c1)Nc1cccc(Br)c1 | -18.5
75 | Cc1ccc([N+](=O)[O-])c(OCCCN2CCCCCC2)c1.O=C(O)C(=O)O | -58.6
76 | N=c1c2ccccc2nc2n1CCCCCCCCCCC2 | -62
77 | O=C(COC(=O)c1cc([N+](=O)[O-])ccc1N1CCOCC1)Nc1c(Cl)cccc1Cl | -5.53
78 | CCOC(=O)c1cc2c(ccn2C)n1Cc1ccccc1C | 11.8
79 | CN1c2ccccc2Oc2nnc(Cl)cc21 | -5.87
80 | Cc1ccc(C)c(S(=O)(=O)Nc2cc(SCC(=O)O)c(O)c3ccccc23)c1 | 5.34
81 | CCOC(=O)c1c(N)n(Cc2ccccc2)c2nc3ccccc3nc12 | -29.6
82 | COc1cccc(-c2ccc(SCC(=O)NCCc3ccccc3)nn2)c1 | -41.7
83 | Cc1ccc(N(C(=O)CNC(=O)c2ccco2)C(C(=O)NC2CCCCC2)c2cccnc2)c(C)c1 (centres unmarked) | -71.9
84 | CN(C)CCCN(C(=O)C1COc2ccccc2O1)c1nc2ccc(F)cc2s1.Cl (centres unmarked) | -75.4
85 | Fc1ccc(C2c3[nH]c4ccccc4c3CCN2CCCn2cccn2)cc1 (centres unmarked) | -70.1
86 | Cc1ccc(Nc2nnc(SCC(=O)Nc3ccccc3[N+](=O)[O-])s2)cc1 | 7.88
87 | Cc1nc(SCC(=O)NC(=O)NC(C)(C)C)nc(C)c1C | -8.95
88 | COc1ccc(/C=C/C(=O)NCCc2nc3ccccc3[nH]2)cc1 | 26.4
89 | CCN1C(=O)/C(=C\c2cccs2)C(C(=O)OC)=C1C | 5.41
